Measured values reported in PubChem BioAssay (NCATS).
Records with an inconclusive call do not appear. Calls of active or inactive are those of the source. Calls follow the shape of the dose curve; as a rule, active = well fitted curve in the direction sought with a large enough effect; inconclusive = small, poorly fitted or top-dose-only effect, or another doubt; inactive = no such curve, though single readings can be large; an effect the other way counts as inactive or inconclusive.

Assays:
HACAT = assay: qHTS assay to identify novel small-molecules to repurpose for Merkel cell carcinoma treatment (AID 1296009); settings: MCC and control cell lines, CellTiter-Glo viability, 72 h; at 44.8 µM (top of the series) unless noted; also: nearly all actives have a fitted effect of over 60% in size
Method in brief: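 Cell viability measured by CellTiter-Glo following 72 hr compound treatment at 37 degree celsius, with NPC and MIPE libraries tested in 8- and 11-point concentration series.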

C33A = assay: Primary qHTS to identify gynecologic anti-cancer compounds using libraries of approved drugs and bioactive compounds (AID 1345084); settings: Gynecologic cancer cell panel viability, ATPlite luminescence, 48 h; series mostly up to 57.5 µM; also: % is scaled to controls: 0 for no effect and ±100 for the full control effect; nearly all actives have a fitted effect of over 55% in size
Method in brief: (§1)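 Cells, 1,000 per well, plated 16 h, then exposed 48 h at 37 C to compounds. Viability by ATPlite luminescence after 15 min at room temperature.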

CAOV3 = assay: as above; settings: Gynecologic cancer cell panel viability, ATPlite luminescence, 48 h; series mostly up to 57.5 µM
Method in brief: as §1

CASKI = assay: as above; settings: Gynecologic cancer cell panel viability, ATPlite luminescence, 48 h; series mostly up to 57.5 µM
Method in brief: as §1

Es-2 = assay: as above; settings: Gynecologic cancer cell panel viability, ATPlite luminescence, 48 h; series mostly up to 57.5 µM
Method in brief: as §1

HeLa = assay: as above; settings: Gynecologic cancer cell panel viability, ATPlite luminescence, 48 h; series mostly up to 57.5 µM
Method in brief: as §1

Hek293T = assay: as above; settings: Gynecologic cancer cell panel viability, ATPlite luminescence, 48 h, control line for the selectivity index; series mostly up to 57.5 µM
Method in brief: as §1

JEG-3 = assay: as above; settings: Gynecologic cancer cell panel viability, ATPlite luminescence, 48 h; series mostly up to 57.5 µM
Method in brief: as §1

OV90 = assay: as above; settings: Gynecologic cancer cell panel viability, ATPlite luminescence, 48 h; series mostly up to 57.5 µM
Method in brief: as §1

PA-1 = assay: as above; settings: Gynecologic cancer cell panel viability, ATPlite luminescence, 48 h; series mostly up to 57.5 µM
Method in brief: as §1

SKOV3 = assay: as above; settings: Gynecologic cancer cell panel viability, ATPlite luminescence, 48 h; series mostly up to 57.5 µM
Method in brief: as §1

Tov-21-G = assay: as above; settings: Gynecologic cancer cell panel viability, ATPlite luminescence, 48 h; series mostly up to 57.5 µM
Method in brief: as §1

Tov112D = assay: as above; settings: Gynecologic cancer cell panel viability, ATPlite luminescence, 48 h; series mostly up to 57.5 µM
Method in brief: as §1

O=C(/C=C/c1ccc(O)c(O)c1)O[C@H]1[C@@H]2C=CO[C@@H](O[C@@H]3O[C@H](CO)[C@@H](O)[C@H](O)[C@H]3O)[C@@H]2[C@@]2(CO)O[C@@H]12
inactive: outcome (HACAT) inactive [at 17.4 µM] | Potency (C33A) | Potency (CAOV3) | outcome (CASKI) | Potency (Es-2) | Potency (HeLa) | Potency (Hek293T) | Potency (JEG-3) | Potency (OV90) | Potency (PA-1) | Potency (SKOV3) | Potency (Tov-21-G) | Potency (Tov112D)

Cc1cc(-c2nncc3c(C(C)(C)C)c(OCc4ncnn4C)nn23)no1
inactive: outcome (HACAT) | Potency (C33A) | Potency (CAOV3) | outcome (CASKI) | Potency (Es-2) | Potency (HeLa) | Potency (Hek293T) | Potency (JEG-3) | Potency (OV90) | Potency (PA-1) | Potency (SKOV3) | Potency (Tov-21-G) | Potency (Tov112D)

C/C=C/C=C/C=C/C(=O)N(C)C(C(=O)NC(C)C(=O)N1CCCC1C(N)=O)C(C)C (centres undefined)
inactive: outcome (HACAT) inactive [at 17.4 µM] | Potency (C33A) | Potency (CAOV3) | outcome (CASKI) | Potency (Es-2) | Potency (HeLa) | Potency (Hek293T) | Potency (JEG-3) | Potency (OV90) | Potency (PA-1) | Potency (SKOV3) | Potency (Tov-21-G) | Potency (Tov112D)

COC(=O)C1C(c2ccc(O)cc2)C(C(=O)O)C1c1ccc(O)cc1 (centres undefined)
inactive: outcome (HACAT) | Potency (C33A) | Potency (CAOV3) | outcome (CASKI) | Potency (Es-2) | Potency (HeLa) | Potency (Hek293T) | Potency (JEG-3) | Potency (OV90) | Potency (PA-1) | Potency (SKOV3) | Potency (Tov-21-G) | Potency (Tov112D)

C=C1CC2C(C)(CCC(=O)O)C(C(C)(C)O)CCC2(C)C2(C(=O)OC)C(=O)C(C)(O)C(=O)C12C (centres undefined)
inactive: outcome (HACAT) inactive [at 17.4 µM] | Potency (C33A) | Potency (CAOV3) | outcome (CASKI) | Potency (Es-2) | Potency (HeLa) | Potency (Hek293T) | Potency (JEG-3) | Potency (OV90) | Potency (PA-1) | Potency (SKOV3) | Potency (Tov-21-G) | Potency (Tov112D)

CC1OC(O[C@H]2CC[C@@]3(C)C(CC[C@]4(C)C3CC=C3C5CC(C)(C)CC[C@]5(C(=O)OC5OC(CO)C(OC6OCC(OC7OCC(O)C(O)C7O)C(O)C6O)C(O)C5O)CC[C@]34C)C2(C)C)C(O)C(O)C1OC1OC(CO)C(O)C(OC2OC(CO)C(O)C(O)C2O)C1O (some centres undefined)
inactive: outcome (HACAT) inactive [at 9.27 µM] | activity change, negative = cytotoxicity (C33A) -11.5% [at 6.55 µM] | activity change, negative = cytotoxicity (CAOV3) 2.33% [at 6.55 µM] | activity change, negative = cytotoxicity (CASKI) -4.77% [at 6.55 µM] | activity change, negative = cytotoxicity (Es-2) -1.46% [at 6.55 µM] | activity change, negative = cytotoxicity (HeLa) 1.79% [at 6.55 µM] | activity change, negative = cytotoxicity (Hek293T) -4.99% [at 6.55 µM] | activity change, negative = cytotoxicity (JEG-3) -5.08% [at 6.55 µM] | activity change, negative = cytotoxicity (OV90) -14.5% [at 6.55 µM] | activity change, negative = cytotoxicity (PA-1) -1.37% [at 6.55 µM] | activity change, negative = cytotoxicity (SKOV3) 3.95% [at 6.55 µM] | activity change, negative = cytotoxicity (Tov-21-G) -4.11% [at 6.55 µM] | activity change, negative = cytotoxicity (Tov112D) -3.05% [at 6.55 µM]

COc1cc(O)cc2c1C(=O)OC(C)C2 (centres undefined)
inactive: outcome (HACAT) | Potency (C33A) | Potency (CAOV3) | outcome (CASKI) | Potency (Es-2) | Potency (HeLa) | Potency (Hek293T) | Potency (JEG-3) | Potency (OV90) | Potency (PA-1) | Potency (SKOV3) | Potency (Tov-21-G) | Potency (Tov112D)

CC(CC(C)O[C@@H]1O[C@H](CO)[C@@H](O)[C@H](O)[C@H]1O)OC(=O)/C=C/c1ccc(O)cc1 (some centres undefined)
inactive: outcome (HACAT) inactive [at 17.4 µM] | Potency (C33A) | Potency (CAOV3) | outcome (CASKI) | Potency (Es-2) | Potency (HeLa) | Potency (Hek293T) | Potency (JEG-3) | Potency (OV90) | Potency (PA-1) | Potency (SKOV3) | Potency (Tov-21-G) | Potency (Tov112D)

COC(=O)C1=C[C@@H](O)[C@@H](O)[C@H](O[C@@H]2O[C@H](CO)[C@@H](O)[C@H](O)[C@H]2OC(=O)/C=C/c2ccccc2)C1
inactive: outcome (HACAT) inactive [at 17.4 µM] | Potency (C33A) | Potency (CAOV3) | outcome (CASKI) | Potency (Es-2) | Potency (HeLa) | Potency (Hek293T) | Potency (JEG-3) | Potency (OV90) | Potency (PA-1) | Potency (SKOV3) | Potency (Tov-21-G) | Potency (Tov112D)

CC12CC34CC(O)C5C(CO)(CO)CC(=O)CC5(C)C3CC1C2C4 (centres undefined)
inactive: outcome (HACAT) | Potency (C33A) | Potency (CAOV3) | outcome (CASKI) | Potency (Es-2) | Potency (HeLa) | Potency (Hek293T) | Potency (JEG-3) | Potency (OV90) | Potency (PA-1) | Potency (SKOV3) | Potency (Tov-21-G) | Potency (Tov112D)

C[C@@]12CC3(S(=O)(=O)O)OC(O1)[C@]1(COC(=O)c4ccccc4)[C@H]3C[C@]21O[C@@H]1O[C@H](CO)[C@@H](O)[C@H](O)[C@H]1O
inactive: outcome (HACAT) inactive [at 17.4 µM] | Potency (C33A) | Potency (CAOV3) | outcome (CASKI) | Potency (Es-2) | Potency (HeLa) | Potency (Hek293T) | Potency (JEG-3) | Potency (OV90) | Potency (PA-1) | Potency (SKOV3) | Potency (Tov-21-G) | Potency (Tov112D)

O=C(OCC1OC(Oc2ccc(O)cc2COC(=O)C2(O)C(O)CCC(=O)C2OC(=O)C2C=CCC2)C(OC(=O)C2C=CCC2)C(O)C1O)C1C=CCC1 (centres undefined)
inactive: outcome (HACAT) inactive [at 17.4 µM] | Potency (C33A) | Potency (CAOV3) | outcome (CASKI) | Potency (Es-2) | Potency (HeLa) | Potency (Hek293T) | Potency (JEG-3) | Potency (OV90) | Potency (PA-1) | Potency (SKOV3) | Potency (Tov-21-G) | Potency (Tov112D)

C=C[C@H]1[C@H](O[C@@H]2O[C@H](CO)[C@@H](O)[C@H](O)[C@H]2O)OC=C(C(=O)OC)[C@H]1CCO
inactive: outcome (HACAT) | Potency (C33A) | Potency (CAOV3) | outcome (CASKI) | Potency (Es-2) | Potency (HeLa) | Potency (Hek293T) | Potency (JEG-3) | Potency (OV90) | Potency (PA-1) | Potency (SKOV3) | Potency (Tov-21-G) | Potency (Tov112D)
